# Screening results deposited in PubChem by Johns Hopkins Ion Channel Center.
# Rows were chosen to be rich in hits. Some 1.6% of all compounds tested hit in one or more screens of this group.
# KCNQ2 inh: KCNQ2 (rat) channel inhibition | 310,000 compounds, 1.1% hits | AID 2156 | O88943 | B-score at 10 µM | CHO-K1 KCNQ2, FluxOR thallium flux, 20 min; hits give low values;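 active = fluorescence ratio B-score at most minus 3 library SDs, with starting brightness B-score within 2 library SDs, cut at about -5.5 in these data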
# Target sequence (O88943 whole entry, looked up): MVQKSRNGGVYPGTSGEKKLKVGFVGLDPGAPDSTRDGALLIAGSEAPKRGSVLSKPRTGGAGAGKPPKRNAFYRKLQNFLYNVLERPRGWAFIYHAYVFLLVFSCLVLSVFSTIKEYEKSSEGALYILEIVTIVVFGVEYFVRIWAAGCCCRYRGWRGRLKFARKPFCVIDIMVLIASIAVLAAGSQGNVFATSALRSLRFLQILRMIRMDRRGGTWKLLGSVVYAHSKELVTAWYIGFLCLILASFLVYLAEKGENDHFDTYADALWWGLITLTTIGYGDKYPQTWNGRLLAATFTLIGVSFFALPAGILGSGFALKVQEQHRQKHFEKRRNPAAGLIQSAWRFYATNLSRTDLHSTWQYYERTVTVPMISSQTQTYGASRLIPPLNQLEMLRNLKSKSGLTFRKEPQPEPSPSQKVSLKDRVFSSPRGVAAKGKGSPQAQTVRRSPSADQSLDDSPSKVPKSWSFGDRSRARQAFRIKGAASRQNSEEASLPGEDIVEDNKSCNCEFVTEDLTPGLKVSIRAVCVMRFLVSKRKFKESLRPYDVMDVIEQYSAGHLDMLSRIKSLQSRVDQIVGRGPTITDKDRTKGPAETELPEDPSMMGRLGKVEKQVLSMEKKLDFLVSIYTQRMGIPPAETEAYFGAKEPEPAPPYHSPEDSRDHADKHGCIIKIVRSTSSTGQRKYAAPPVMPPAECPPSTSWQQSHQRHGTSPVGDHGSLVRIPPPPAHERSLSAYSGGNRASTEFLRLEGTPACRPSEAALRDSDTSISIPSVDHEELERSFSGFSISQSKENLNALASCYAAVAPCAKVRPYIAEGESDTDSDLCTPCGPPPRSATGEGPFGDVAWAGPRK
# KCNQ2 enhance: KCNQ2 (rat) channel potentiation; O88943; CHO-K1 KCNQ2, FluxOR thallium flux fluorescence; hits give high values; B-score at 10 µM; 310,000 compounds, 0.54% hits;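 active = fluorescence ratio B-score at least 3 SD of library B-scores, with initial fluorescence B-score within 3 of them, cut at about 5.3 in these data; same plate scores as AID 2156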;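 note: B-score of peak minus minimum over baseline fluorescence ratio after K+ and Tl+ stimulus; positive B-score means potentiation of KCNQ2 with more thallium influx and brighter signal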
# * marks the source's active call; other numbers are inactive results; i = inactive; x = not tested or not shown.
SMILES,KCNQ2 inh,KCNQ2 enhance
Cc1cccc(C(=O)NCC(=O)NCC2COc3ccccc3O2)c1 (centres undefined),i,0.22
Cc1ccc(NS(=O)(=O)c2cc(Br)cnc2N)c(Cl)c1,i,0.02
COc1ccccc1CNC(=O)c1csc2c1CCCC2,-6.46*,-6.46
CC1(C)Cc2ccccc2C(CSc2ccccc2C(=O)O)=N1,-6.05*,-6.05
COc1cc(/C=N/N2CCN(Cc3ccccc3)CC2)cc(OC)c1OC(C)=O,i,x
CN(C)CCNC(=O)CNC(=S)N(CCCN1CCOCC1)Cc1cccs1,i,x
N#CCC(=O)Nc1ccc(C(=O)NCc2cccc(Cl)c2)cc1,i,0.62
Cc1cccc(NC(=O)/C(C#N)=C\c2cccnc2)c1,-6.55*,-6.55
COc1ccccc1N1CCN(c2nc(C)cc(C)c2C#N)CC1,-5.9*,-5.9
COCCNC(=O)Cc1cn(C)c2ccccc12,i,1.11
Cc1ccc(C)n1-c1ccc(C(=O)NN)cc1,i,x
Cc1ccccc1OCC(=O)NNC(=O)C1CCN(c2ncnc3sc(C)c(C)c23)CC1,i,x
COc1ccc(/C=N/NC(=O)COc2ccccc2-c2ccccc2)cc1,i,x
Cc1ccc(S(=O)(=O)N2CCN(C(=O)CC(C)n3nc(C)c(Cl)c3C)CC2)cc1 (centres undefined),i,0.44
CCCN(CCC)C(=O)Cn1c(=O)c2ccccc2n2c(=S)sc(-c3ccccc3C)c12,-6.78*,-6.78
CC(C)[C@H](NC(=O)OCc1ccccc1)C(=O)OCC(=O)N1CCN(c2ccccc2)CC1,i,x
COc1cccc(CN(C)C(=O)c2cc(COc3ccc4ncccc4c3)on2)c1,-7.46*,-7.46
Cc1onc(-c2c(F)cccc2Cl)c1C(=O)OCC(=O)NC(c1ccccc1)c1ccccc1,-5.58*,-5.58
COc1cc(/C=C/c2ccc3cccc(OC)c3n2)c(O)c([N+](=O)[O-])c1,i,0.63
CC(C)NC(=S)N1CCCN(c2ncccc2[N+](=O)[O-])CC1,i,0.04
Cc1nn2c(N)c(-c3ccccc3)cnc2c1-c1ccccc1,i,x
CCC(C)NC(=O)c1cc(-c2ccc3c(c2)OCO3)on1 (centres undefined),i,x
O=C(Cc1ccc(Cl)cc1)Nc1ccccc1Sc1ccccc1,i,7.78*
CC(C)CN1CCC(=O)N([C@H](CSc2ccccc2)Cc2ccccc2)CC1,-5.67*,-5.67
CC(=O)N1c2ccc(S(=O)(=O)NCCC(=O)Nc3ccc(F)cc3)cc2CC1C (centres undefined),i,x
SMILES,KCNQ2 inh,KCNQ2 enhance
COc1cc(OC)c(OC)cc1CN(C)C(c1ccccc1)c1nnnn1-c1ccccc1C (centres undefined),i,x
CCOc1ccc(OCCOC(=O)CN2C(=O)NC3(CCCC3)C2=O)cc1,i,x
COc1ccccc1N=NC1=C(O)CC(C)(C)CC1=O,i,x
COC(=O)c1cccc(COC(=O)c2ccc(N(C)C)cc2)c1,-6.49*,-6.49
CC(=O)Nc1ccc(-c2csc(NC(=O)Cc3cccc(F)c3)n2)cc1,i,0.26
COc1cccc(-c2nn(-c3ccc(C)cc3)cc2C(=O)NCC(c2cccs2)N2CCOCC2)c1 (centres undefined),-6.92*,-6.92
N#CCCN/N=C(/Cc1nc2ccccc2[nH]1)c1ccc(Cl)cc1,-10.2*,-10.2
COc1cccc(CN(Cc2ccco2)C(c2ccc(F)cc2)c2nnnn2C(C)(C)C)c1 (centres undefined),-6.06*,-6.06
Cc1onc(-c2ccccc2)c1C(=O)NCCc1c[nH]c2ccccc12,-5.7*,-5.7
CC(C)CC(=O)Nc1nnc(SCC(=O)Nc2nccs2)s1,i,0.62
COc1ccc(NCc2nnc(-c3ccccc3)o2)cc1,i,0.56
CC1Cc2nc(SCC(=O)NCC3CCCO3)n(C)c(=O)c2S1 (centres undefined),i,x
Cc1occc1C(=O)NC(C)c1ccc2c(c1)OCO2 (centres undefined),i,x
Cc1cc(C)cc(NC(=O)c2cnn(-c3ccccc3)c2C2CCNCC2)c1,i,1.32
CCN1CCN(S(=O)(=O)c2cc(OCC(=O)NC3CCCCC3)c(C)cc2Cl)CC1,i,10.8*
CCOc1ccccc1CN1CCNC(=O)C1CC(=O)NCc1nc(C)cs1 (centres undefined),i,0.02
Cc1ccccc1NS(=O)(=O)c1cc(C(=O)NCCSC2CCCCC2)ccc1C,-5.78*,-5.78
COc1ccccc1CNC(=O)COC(=O)CSc1ccc(Cl)cc1,i,x
O=Cc1cc(CCC(=O)O)ccc1O,i,0.62
CCC1Oc2ccc(C)cc2N(CC(=O)NCCCN2CCOCC2)C1=O (centres undefined),i,1.51
Cc1cccc(C(=O)OCc2cncs2)c1,i,x
CCc1ccc(NC(=O)c2nc(S(=O)(=O)Cc3ccccc3)ncc2Cl)cc1,i,0.71
CN(Cc1ccccc1)C(=O)COC(=O)c1ccccc1NS(=O)(=O)c1cccc(N)c1,i,x
COCc1cc(C)nc(SCC(=O)Nc2cc(C(F)(F)F)ccc2N2CCOCC2)c1C#N,-5.63*,-5.63
CCc1nn(C(C)C(=O)N2CC(C)CC(C)C2)c(=O)c2cc3occc3n12 (centres undefined),-8.1*,-8.1
SMILES,KCNQ2 inh,KCNQ2 enhance
CCN(Cc1ccccc1)C(=O)c1oc2ccc(C)cc2c1C,-5.82*,-5.82
Cc1ccc(C(=O)C(OC(=O)CN2C(=O)c3ccccc3C2=O)c2ccccc2)cc1 (centres undefined),i,1.92
Cc1cnc([N+](=O)[O-])n1CCOC(=O)NC(=O)c1ccccc1Cl,i,0.35
CCCn1c(SCC(=O)Nc2ccccc2-c2ccccc2)nnc1-c1ccoc1C,-5.8*,-5.8
CNc1cc(CSc2ccc(Cl)cc2)nc(C)n1,i,1.22
Cc1ccc(C(=O)c2cc([N+](=O)[O-])ccc2N2CCCCC2)cc1C,i,x
CSc1ncc(C(=O)Nc2cccc(Cl)c2)c(C)n1,i,x
COc1ccc(CCC(=O)NCc2ccc3c(c2)OCO3)cc1,i,2.96
Oc1ccc(/C=N/Nc2nc(N3CCCC3)nc(N3CCCC3)n2)cc1O,i,x
CCc1ccc(NC(=O)C2C3/C=C\CCCCC32)cc1 (centres undefined),i,5.76*
Oc1ccccc1Nc1nc(NCc2ccco2)c2ccccc2n1,i,x
Cc1cc(Oc2ccc(C(C)(C)C)cc2)nc(N2CCOCC2)n1,-6.23*,-6.23
O=S(=O)(Nc1nc2c(s1)CCCC2)c1ccc2ccccc2c1,i,0.15
Cc1noc(C)c1CSc1ncnc2sc(C)c(C)c12,i,1.15
O=C(Nc1ccccc1N1CCOCC1)C1(c2ccc(Cl)cc2)CCC1,-6.49*,-6.49
C#CCNC(=O)C1=C[C@@H](C(C)(C)C)C[C@@H](OCc2ccc(CO)cc2)O1,i,x
